SENP7 inh: blocks the human protease SENP7 | Q9BQF6 | recombinant SENP7, Z-RLRGG-aminoluciferin luminescence, 40 min | inhibition, % at 5 µM | hit rate 1.5% among 330,000 | AID 434973;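 active means inhibition above about 50% at the single test dose, limit read from the data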;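 further: plate controls were DMSO with enzyme for no effect and no enzyme buffer wells for full effect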
Target sequence (Q9BQF6 706-1050 limits assumed): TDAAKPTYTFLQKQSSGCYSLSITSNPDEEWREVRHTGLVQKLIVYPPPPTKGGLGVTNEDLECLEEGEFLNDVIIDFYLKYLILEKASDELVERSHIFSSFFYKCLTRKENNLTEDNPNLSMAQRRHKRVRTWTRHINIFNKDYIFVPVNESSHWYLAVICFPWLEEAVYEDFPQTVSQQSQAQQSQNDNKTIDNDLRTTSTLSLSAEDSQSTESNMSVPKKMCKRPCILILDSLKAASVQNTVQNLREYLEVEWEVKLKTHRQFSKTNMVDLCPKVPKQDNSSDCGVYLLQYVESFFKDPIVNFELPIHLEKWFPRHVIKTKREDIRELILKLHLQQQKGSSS
SENP8 block-1: inhibitors of human SENP8 protease; Q96LD8; purified SENP8, Z-RLRGG-aminoluciferin cleavage, luminescence; inhibition, % at 10 µM; hit rate 1.2% among 330,000; AID 2540; in the data active means inhibition above about 50%
Target sequence (Q96LD8 whole entry, looked up): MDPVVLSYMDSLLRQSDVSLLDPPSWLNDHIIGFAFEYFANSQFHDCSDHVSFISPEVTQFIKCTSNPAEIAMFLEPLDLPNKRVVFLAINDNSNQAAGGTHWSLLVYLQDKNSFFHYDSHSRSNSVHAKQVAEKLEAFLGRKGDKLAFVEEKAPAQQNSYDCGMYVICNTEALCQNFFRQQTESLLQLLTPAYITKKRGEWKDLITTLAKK
SENP6 inh: SENP6 protease inhibition. Recombinant SENP6 catalytic domain, aminoluciferin luminescence. Q9GZR1. inhibition, % at 10 µM. hit rate 1.8% among 330,000. AID 2599;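 active means inhibition above about 50% at the single tested dose, limit read from the data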;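 further: plate controls were DMSO wells with enzyme for no effect and DMSO wells lacking enzyme for full effect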
AHR activator: activators of human aryl hydrocarbon receptor; AHR-responsive luciferase reporter cells, luminescence; activation, % at 5 µM; hit rate 2.5% among 320,000; P35869; in the data active means activation above about 47%;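 further: 0% = vehicle wells and 100% = reference agonist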
EBI2 block: EBI2 (human) antagonism. P32249. inhibition, % at 5 µM. EBI2 beta-arrestin recruitment, luminescence, 7a,25-OHC stimulated. hit rate 0.81% among 360,000; in the data active means inhibition above about 38%;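 further: enzyme fragment complementation signal reports receptor beta-arrestin coupling in cells; 0% = agonist plus DMSO wells and 100% = wells without agonist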
SENP8 block-2: blocks human SENP8 cleavage of Nedd8 substrate | AID 602440 | hit rate 0.64% among 360,000 | inhibition, % at 20 µM | recombinant SENP8, Nedd8 substrate fluorescence; in the data active means inhibition mostly above about 40%, no sharp cut-off; inactive means mostly below about 27%
SENP8 inh conf: confirmation of human SENP8 protease inhibitors. shares compounds with SENP8 block-2. purified SENP8, Nedd8-AMC/pro-Nedd8 cleavage fluorescence, 30 min. inhibition, % at 25 µM. hit rate 15% among 1,400; in the data active means inhibition mostly above about 39%, no sharp cut-off; inactive means mostly below about 34%
* marks the source's active call; other numbers are inactive results; . = no result shown. Compounds with a hit are over-represented: about 5% of the library has one in this group of screens.

SMILES	SENP7 inh	SENP8 block-1	SENP6 inh	AHR activator	EBI2 block	SENP8 block-2	SENP8 inh conf
COC(=O)C1SCCN1S(=O)(=O)c1ccc(Cl)cc1 (stereo unspecified)	-3	-11	-2	4	-5	42*	12
CN(C)S(=O)(=O)c1cccc(NC(=O)c2cncc(Br)c2)c1	-5	-2	-7	17	-7	5	.
O=C(NCc1cccs1)C1CCCN1C(=O)Nc1ccc(F)cc1 (stereo unspecified)	9	1	-13	1	-11	41*	13
Cc1ccc(S(=O)(=O)N[C@H](C(=O)N2CCC(C(=O)N[C@H](C(=O)O)c3ccccc3)CC2)C(C)C)cc1	7	-6	-7	-1	-5	48*	11
COc1ccccc1C(NC(=O)C1CCN(CCOc2ccc(Cl)cc2Cl)CC1)c1ccccn1 (stereo unspecified)	.	.	.	.	7	12	.
COC(=O)c1ccc(N2CCOCC2)c(NC(=O)c2ccco2)c1	-15	3	-1	2	-2	0	.
CN(Cc1ccco1)C(=O)CC[C@H]1O[C@@H](n2ccc(=O)[nH]c2=O)[C@H](O)[C@@H]1O	.	.	.	.	-13	21	.
C(=Nc1ccccc1)c1ccc[nH]1	.	.	.	.	-4	20	.
COCCN1Cc2cccc(C(=O)NCc3cccs3)c2C1=O	-6	-2	-4	2	2	42*	6
CC(=O)C1=C(C)NC2(O)c3ccccc3C(=O)C12O (stereo unspecified)	4	6	4	7	8	66*	53*
Cc1ccc(S(=O)c2ccc([N+](=O)[O-])c3nonc23)cc1 (stereo unspecified)	.	.	.	.	-15	61*	43
O=C(Nc1ccc(NC(=O)c2ccccn2)cc1)C(=O)Nc1ccc2c(c1)OCCO2	-7	6	-19	2	-5	-39	.
CCOc1ccc(N2C(=O)Cc3ccccc3C2=O)cc1	19	3	32	-1	-12	75*	26
COc1ccc([N+](=O)[O-])cc1NC(=O)C(C)N1CCN(C(=O)c2ccco2)CC1 (stereo unspecified)	-9	0	-13	-1	0	38*	16
O=C1CC(=Nc2ccc([N+](=O)[O-])cc2)NN1c1c(Cl)cc(Cl)cc1Cl	.	.	.	.	-17	95*	71*
CCCc1ccc(C(=O)NNc2ccc(F)cc2)cc1	10	-14	-10	0	-2	47*	8
O=C1CSC(c2c(F)cccc2Cl)N1c1cccc(F)c1 (stereo unspecified)	3	10	4	0	21	44*	11
COc1ccc(/C=C2\SC(=S)N(CCCC(=O)N3CCOCC3)C2=O)cc1OC	-5	-11	-8	-1	1	28	.
Cc1cc(C)n(-c2cc(N3CCN(C(=O)c4ccc(C(C)(C)C)cc4)CC3)ccc2[N+](=O)[O-])n1	0	-1	-12	2	34	45*	22
O=c1[nH]c(CSc2ncn[nH]2)nc2ccccc12	-1	-8	-17	15	-3	-1	.
COc1ccc(NC2CS(=O)(=O)CC2NCc2ccccc2)cc1 (stereo unspecified)	3	-3	7	2	1	40*	15
Cc1nn(C)cc1/C=N/NC(=O)Cn1nnc(N)n1	-1	-9	-4	0	-3	10	.
COc1cc(NC(=O)c2cccc3c(-c4cnn(C)c4)coc23)cc(OC)c1OC	.	.	.	.	-44	12	.
Cc1cc2c(cc1S(=O)(=O)CCC(=O)NCCc1ccccc1)OCC(=O)N2	3	5	7	4	-9	12	.
COc1ccc(NC(=O)C2CC(=O)OC23CCOC(C)(C)C3)cc1 (stereo unspecified)	0	6	-11	1	-9	42*	10
SMILES	SENP7 inh	SENP8 block-1	SENP6 inh	AHR activator	EBI2 block	SENP8 block-2	SENP8 inh conf
NC(=O)c1ccc(N=Cc2ccc([N+](=O)[O-])s2)cc1	.	.	.	1	0	60*	95*
CCCn1ncc(C(=O)NC2CCCN(Cc3ccc(Cl)cc3)C2)c1C (stereo unspecified)	-12	11	13	-2	-2	-2	.
Cc1cc(=O)oc(C)c1C(=O)Nc1cccc2ccccc12	2	0	12	1	-6	43*	17
Cc1ccsc1C(=O)N1CCC1(C)C(=O)NCc1cccnc1 (stereo unspecified)	.	.	.	.	-9	21	.
CCOc1ccc(Br)cc1C1=NN(C(C)=O)C(c2ccc([N+](=O)[O-])s2)O1 (stereo unspecified)	24	28	42	.	11	60*	56*
Cc1nnc(SCc2ccccc2)nc1/C=C/NOCc1ccc(Cl)cc1Cl	5	1	21	6	11	54*	40
COCc1cc([C@@H]2C[C@H]3CN(c4ccccc4)C(=O)[C@]34CCCN24)ccc1OC	-3	-1	5	1	-7	42*	13
CCCN1C=CC(=CC=C(C#N)C#N)C=C1	-4	2	-4	7	0	50*	9
CC1(c2ccccc2)CC(C)(C)n2c(O)c(C3=NC(=S)NC3=O)c3cccc1c32 (stereo unspecified)	3	-1	-7	0	18	50*	16
COc1ccc(/C=N/Nc2nc(C)c([N+](=O)[O-])c(N(C)c3ccccc3)n2)cc1OC	2	5	-10	8	12	53*	6
CCc1cc2cc(C)c(C)cc2nc1SCC(=O)NNC(=O)c1ccco1	-8	-9	-3	7	0	5	.
COCCNC(=O)c1ccc(CS(=O)(=O)c2ccccc2OC)o1	-5	-4	-3	2	-8	13	.
O=C(O)c1ccccc1NN=Cc1ccccc1	.	.	.	.	-3	2	.
Cn1cnnc1Sc1cc(N2CCN(S(=O)(=O)c3ccc(Cl)c(Cl)c3)CC2)ccc1[N+](=O)[O-]	-3	-12	-66	-1	3	62*	21
O=C1c2ccccc2C(=O)N1c1ccccc1	.	.	.	.	0	42*	4
O=c1[nH]c2c(c(=O)[nH]1)CCC2	2	3	7	0	3	15	.
CC(=O)c1cccc(NC(=O)C2CCCN2S(=O)(=O)c2cccs2)c1 (stereo unspecified)	.	.	.	.	-10	41*	17
CCOC(=O)c1cnc2c(-c3ccccc3)cnn2c1C	37	23	-27	0	6	6	.
COc1ccc(NC(=O)CSCC(=O)Nc2sccc2C#N)cc1	-18	7	-4	27	-6	0	.
CCn1c(CNc2ccc(C(=O)O)cc2)nc2ccccc21	-2	-5	2	5	-5	1	.
CC(O)(c1cccnc1)c1nc(/C=C/c2ccccc2)cs1 (stereo unspecified)	.	.	.	.	-3	9	.
CCOC(=O)c1cc(-c2ccc(C)o2)n[nH]1	7	2	-39	0	-6	15	.
